Compounds without any hit were thinned out: in the full panel of roughly 83,000, 20% have a hit.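 Assay: single dose, 48 h. Readout: percent growth (0 = no net growth; negative = cell death). Active: <10.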 Values without a mark were called inactive. Active and inactive are the calls of the source.
Columns and labels:
Assay in all cases: NCI-60 one-dose screen, 48 h (100 = growth as untreated, 0 = no growth, -100 = all killed)
Settings in all cases: 10 µM unless noted
NCI-H23 lung = system: NCI-H23 lung
NCI-H226 lung = system: NCI-H226 lung
NCI-H322M lung = system: NCI-H322M lung
HOP-62 NSCLC = system: HOP-62 NSCLC
NCI-H460 lung = system: NCI-H460 lung
HOP-92 NSCLC = system: HOP-92 NSCLC
NCI-H522 lung = system: NCI-H522 lung
A549/ATCC NSCLC = system: A549/ATCC NSCLC
786-0 renal = system: 786-0 renal
COLO 205 colon = system: COLO 205 colon
DU-145 prostate = system: DU-145 prostate
K-562 leukemia = system: K-562 leukemia
MALME-3M melanoma = system: MALME-3M melanoma
MDA-MB-231 breast = system: MDA-MB-231 breast
RXF 393 renal = system: RXF 393 renal
SF-268 CNS = system: SF-268 CNS
SF-295 CNS = system: SF-295 CNS
SF-539 CNS = system: SF-539 CNS
UACC-257 melanoma = system: UACC-257 melanoma
M14 melanoma = system: M14 melanoma

Structure (SMILES) | growth (NCI-H23 lung) | growth (NCI-H226 lung) | growth (NCI-H322M lung) | growth (HOP-62 NSCLC) | growth (NCI-H460 lung) | growth (HOP-92 NSCLC) | growth (NCI-H522 lung) | growth (A549/ATCC NSCLC) | growth (786-0 renal) | growth (COLO 205 colon) | growth (DU-145 prostate) | growth (K-562 leukemia) | growth (MALME-3M melanoma) | growth (MDA-MB-231 breast) | growth (RXF 393 renal) | growth (SF-268 CNS) | growth (SF-295 CNS) | growth (SF-539 CNS) | growth (UACC-257 melanoma) | growth (M14 melanoma)
CC(=O)N[C@@H](CNC(=O)c1cc(NC(=O)c2cc(NC(=O)c3cc(NC(=O)c4nccn4C)cn3C)cn2C)cn1C)CC(=O)Nc1cn(C)c(C(=O)Nc2cc(C(=O)Nc3cc(C(=O)Nc4cc(C(=O)NCCCN(C)CCCNC(=O)c5cccc(C(=O)O)c5)n(C)c4)n(C)c3)n(C)c2)n1 | 89.9% | 58.4% | 57% | 91.6% | 10.6% | 106% | 39% | -10.7% (active) | 82.7% | 45.1% | 53.3% | 105% | 122% | 113% | 97.6% | 95.9% | 47.8% | 107% | 113% | 89.9%
Nc1ncnc2c1c(-c1ccc(Oc3ccccc3)cc1)nn2C[C@H]1SSC[C@H]1O | 19.3% | -2.25% (active) | 13.4% | 20.1% | -43.6% (active) | -4.52% (active) | -31.1% (active) | -35.8% (active) | 12.9% | -83.3% (active) | -22.6% (active) | -16.9% (active) | 13.9% | 9.82% (active) | -4.66% (active) | 20.1% | 20.7% | 10% | 1.69% (active) | -66.7% (active)
CCCCCCCC(=O)SCC/C=C/[C@@H]1CC(=O)NCc2nc(cs2)C2=N[C@@](C)(CS2)C(=O)N[C@@H](C(C)C)C(=O)N1 | 16.5% | 3.64% (active) | 1.39% (active) | 12.1% | 9.84% (active) | -10.5% (active) | -27.4% (active) | 0.822% (active) | 17.2% | -71.8% (active) | 10.9% | 6.8% (active) | 10.8% | 11.4% | -52.8% (active) | 18% | 2.96% (active) | 25% | -19.6% (active) | 15.5%
CCNc1cc(S(=O)(=O)O)ccc1C | 103% | 103% | 112% | 90.8% | 112% | 104% | 93.3% | 81.3% | 99.8% | 92.8% | 108% | 102% | 106% | 102% | 110% | 113% | 101% | 102% | 83.2% | 106%
COc1ccc2c(c1)C(=O)/C(=C/c1ccc(OCC(=O)c3ccc(Cl)cc3)cc1)O2 | 97.1% | 80.7% | 102% | 121% | 106% | 50.6% | -64.2% (active) | 99.2% | 115% | 123% | 104% | -42.3% (active) | 80% | 68.8% | 74.5% | 108% | 73.7% | 96% | 75.1% | 83.9%
CC(C)(C)OC(=O)NCc1cccc(N=C=S)c1 | 55.3% | 80.6% | 65.7% | 57.8% | 63.8% | -0.561% (active) | 12.8% | 69.2% | 54.9% | 38.5% | 55.7% | 37.3% | 29.9% | 75.4% | -15.7% (active) | 47.2% | 21% | 3.66% (active) | 39.4% | 49.3%
O=C(NCCNc1nccc(-c2c(-c3cccc(O)c3)nc3sccn23)n1)c1cc(N2CCOCC2)cc(C(F)(F)F)c1 | 106% | 106% | 107% | 136% | 96.2% | 87.7% | 78.6% | 88.6% | 86.6% | 32.7% | 110% | 70.7% | 3.04% (active) | 74.1% | 77.8% | 102% | 84.4% | 101% | 16.7% | 22.4%

— PubChem BioAssay (NCI)
